From the supplement of paper PMC6555819

Columns and labels:
Assay in all cases: PBM binding z-score (relative to random genomic background probes); higher = stronger binding; sequences stand for … in GC…GCGATTGACAGCGTAGAATGAAGG
[1] = tested on: PPARg:RXRa DBDmut IVT, anti-RXR (DBD mutation: RXRa K156A/R161A, NR concentration 270 nM, RXRa partner concentration 90 nM)
Method in brief: (§1)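 Scanned fluorescence from custom Agilent 4×180K protein-binding microarrays was regression-normalized. Binding z-scores use random background probes as reference. Ligand-free nuclear receptor dimers were incubated on the arrays for 1 h and detected with antibodies against each partner (one per run).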

[2] = tested on: PPARg:RXRa IVT, anti-PPARg (NR concentration 270 nM, RXRa partner concentration 90 nM)
Method in brief: as §1

[3] = tested on: PPARg DBDmut:RXRa IVT, anti-PPARg (DBD mutation: PPARg1 K132A/R137A, NR concentration 270 nM, RXRa partner concentration 90 nM)
Method in brief: as §1

[4] = tested on: PPARg DBDmut IVT, anti-PPARg (DBD mutation: PPARg1 K132A/R137A, NR concentration 270 nM)
Method in brief: as §1

[5] = tested on: PPARg homodimer (NR concentration 180 nM)
Method in brief: as §1

[6] = tested on: PXR:RXRa (NR concentration 270 nM, RXRa partner concentration 90 nM)
Method in brief: as §1

[7] = tested on: PXR homodimer (NR concentration 270 nM)
Method in brief: as §1

[8] = tested on: RARa:RXR (NR concentration 270 nM, RXRa partner concentration 90 nM)
Method in brief: as §1

[9] = tested on: RARa homodimer (NR concentration 270 nM)
Method in brief: as §1

[10] = tested on: RARb:RXRa (NR concentration 270 nM, RXRa partner concentration 90 nM)
Method in brief: as §1

Row | Sequence | PBM binding z-score [1] | PBM binding z-score [2] | PBM binding z-score [3] | PBM binding z-score [4] | PBM binding z-score [5] | PBM binding z-score [6] | PBM binding z-score [7] | PBM binding z-score [8] | PBM binding z-score [9] | PBM binding z-score [10]
1 | TCTTGTAGATCAACAGGAGGTTAACAAAGATCGA | 1.52 | 1.09 | 0.689 | 0.664 | 0.353 | 1.08 | 0.0367 | 1.36 | -0.353 | 0.717
2 | GCTCGGAGGACAAGCTCAGAGCTTTGTCCGTAGA | -0.93 | -0.339 | -0.667 | -0.738 | -0.886 | -0.742 | -0.896 | -0.828 | -1.84 | 0.862
3 | CGAACTAGGTCATCCAGGACAGTGCATACATTGA | 8.26 | 8.19 | 1.89 | 1.6 | 1.98 | 2.11 | 1.49 | 2.35 | 0.873 | 3.91
4 | CAGCCTAGGTCAGTGCCAGTATAGGAGGAACGTT | 1.7 | 1.05 | -1.18 | -1.02 | 0.587 | -0.0213 | -0.197 | 0.516 | -0.0242 | 3.17
5 | TCATATAGGTAAAACGTGAAAGTCGGTGTGGTAA | 6.04 | 2.88 | 0.79 | 1.01 | 1.25 | 0.221 | 0.241 | 0.571 | 1.24 | 0.406
6 | CGTCCAAGCTCAGAGAGGTCAGTGAATGCCGAGT | 0.269 | 0.153 | -0.648 | -1.03 | 2.06 | 2.96 | 0.893 | 2.85 | 0.843 | 2.82
7 | TCATAAAGGTAAAAGGTGAAAGTCGGTGTGGTAA | 3.49 | 3.5 | 0.634 | 0.86 | 2.26 | 2.56 | 0.65 | 4 | 1.25 | 2.54
8 | AGTCAGAGTTCACTAGGTAACGTAAGATTCAGCT | 2.59 | 4.05 | 1.02 | 0.611 | 2.37 | 4.41 | 3.8 | 2.72 | 0.385 | 3.97
9 | ATCTCTAGGTAACAAATTCAGTGAAAGAGAGGAC | 2.5 | 2.57 | 1.67 | 1.65 | 0.744 | 0.225 | 0.486 | 0.657 | 1.4 | 0.701
10 | ATCTCTAGGTAAAGATAGTTCAGTGGATGCAAAT | 1.85 | 1.54 | 0.905 | 0.158 | 0.189 | 0.971 | 0.373 | 0.0212 | 1.18 | 0.718
11 | TATACAGTGTCAAAGGCCAGAGTACGAATGTCGA | 0.051 | 2.04 | 0.51 | 1.14 | 0.46 | 0.552 | 0.236 | 1.33 | 0.548 | 1.88
12 | CCGACTGGGGCATATGGTTACCATAAGCCAGCCC | 1.89 | 2.21 | -0.616 | -1.62 | -0.697 | -0.746 | -0.567 | -0.363 | -0.355 | 0.172
13 | GCTCGGACGACAAGGTCAGAGCTTTGTCCGTAGA | -0.353 | -0.175 | -1.38 | -1.46 | 0.248 | 1.73 | -0.194 | 2.24 | -0.933 | 2.84
14 | CAAACTAGGTCACCGGAAGGTCAAGGTCCGCATG | 8.67 | 8.88 | 2.07 | 0.589 | 8.45 | 5.6 | 1.49 | 7.28 | 2.79 | 5.37
15 | CCGACTGGGGCAAAGGTTACCTTACTCAGTACGA | 5 | 5.64 | 0.278 | -0.11 | 1.61 | 2.22 | -0.485 | 3.41 | -0.487 | 2.19
16 | CATACAGGGTCAGCTAGGCCAGGGTAGGGACGGC | 0.462 | 2.48 | 0.368 | 0.335 | 1.37 | 2.18 | -0.00796 | 3.16 | 0.91 | 4.02
17 | CCGACTGGGGCTAGGTTACCATAACGCACAGCCA | 0.166 | 0.0447 | -1.21 | -1.97 | -0.278 | -0.509 | -0.572 | -0.318 | -0.21 | 0.392
18 | CGTCCAAGGTCAGCAGGGCAGTGAAAGCGACGTG | 2.44 | 3.13 | -0.138 | -1.04 | 1.69 | 2.25 | 0.00417 | 3.12 | 0.417 | 5.17
19 | ATCTTTAGGTAAAAGTTCAGTGAATCCCGAGGAT | 0.803 | 3.1 | 1.38 | 1.31 | 1.01 | 2.07 | 1.47 | 1.56 | 0.328 | 2.51
20 | AGTCTAAGTTCATCTAGGTAACGTAAGATATGCT | 0.694 | 2.11 | 1.22 | 1.39 | 1.48 | 4.78 | 8.13 | 2.24 | 0.123 | 3.55
21 | AGAACGAGGGCACGCAGAGTTGATAGCAGAGTAG | 4.1 | 4.09 | 0.653 | 0.16 | 0.313 | 1.55 | 0.0867 | 1.22 | -0.379 | 2.92
22 | ATCTCAAGGTAACCAAGTTCAGTGAATGCCGAAC | 0.508 | 1.32 | 0.386 | 0.953 | 0.654 | 2.82 | 3 | 1.14 | 0.198 | 1.62
